# Measured values from PubChem BioAssay AID652039 (The Scripps Research Institute Molecular Screening Center, 2013).
# Among all 370,000 compounds or so, about 3,300 (0.89%) were called active.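 The calls were made as follows: active = activation above the mean of all tested compounds plus 3 SD, computed per campaign excluding outliers beyond control limits (cut at about 13% in these data); inactive = the rest.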 The list comes from a sample in which actives are over-represented; it also holds similar structures and randomly drawn compounds.
# Biological target: Kallikrein-7 (Homo sapiens) (UniProt P49862)
# Assay: proKLK7 zymogen activators, primary screen, biochemical, fluorescence intensity (AID 652039)
# Conditions: purified proKLK7, EDANS-DABCYL substrate fluorescence; at 7 µM; stronger effect = higher value; 100% is mature enzyme control, 0% vehicle
# Sequence of Kallikrein-7 (Homo sapiens) (P49862 whole entry, looked up): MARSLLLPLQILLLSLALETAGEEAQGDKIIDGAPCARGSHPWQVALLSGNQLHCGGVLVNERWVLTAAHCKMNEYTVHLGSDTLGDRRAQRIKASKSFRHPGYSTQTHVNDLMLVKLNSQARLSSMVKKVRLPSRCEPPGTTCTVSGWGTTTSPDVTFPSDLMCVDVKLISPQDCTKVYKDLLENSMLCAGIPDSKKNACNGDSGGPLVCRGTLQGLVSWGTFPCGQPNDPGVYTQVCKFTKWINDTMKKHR
row,SMILES,activation
1,COc1ccc(-c2ccnc(SCC(=O)N3CCOCC3)n2)cc1,0.01% (inactive)
2,COC(=O)Cc1cc(=O)oc2c(C)c(O)ccc12,66% (active)
3,COc1cccc(C(=O)Nc2cc3c(cc2Br)OCCCO3)c1,-0.41% (inactive)
4,COc1ccc(-c2cc(=O)oc3cc(OCC(=O)N(C)C4CCS(=O)(=O)C4)ccc23)cc1 (stereo unspecified),-0.13% (inactive)
5,C=C(C)C#CC(Cc1ccccc1)N(CC1CC1)/C(N)=N/C(=O)OCc1ccccc1 (stereo unspecified),-0.43% (inactive)
6,CCOC(=O)C1=C(O)/C(=C/c2ccc(OCC(=O)Nc3ccc(C)cc3)cc2)N=C1C,31.9% (active)
7,Cc1ccc(-n2nc(-c3ccco3)cc2C(=O)NCc2cccnc2)cc1,0.09% (inactive)
8,COc1ccc(-n2c(SCC(=O)Nc3ccc4c(c3)OCCO4)nnc2-c2ccc(Cl)cc2)cc1,-0.65% (inactive)
9,Cc1ccc(S(=O)(=O)Nc2ccc(F)c(S(=O)(=O)N3CCOCC3)c2)cc1,-0.78% (inactive)
10,CCOC(=O)NN1C(=O)c2ccccc2NC1c1cccc(O)c1 (stereo unspecified),26.7% (active)
11,COc1ccc(C2CC=C(C(=O)O)C(c3ccccc3F)N2S(=O)(=O)c2ccc(C)cc2)cc1OC (stereo unspecified),0.12% (inactive)
12,CCc1ccccc1NC(=O)CSc1nnc(-c2cccs2)o1,0.68% (inactive)
13,Cc1cc(NC(=O)CCN2CCN(Cc3ccccc3)CC2)ccc1Br,0.91% (inactive)
14,COc1ccccc1CCNC(=O)C1CCN(c2nc(C)cc(C)n2)CC1,-0.66% (inactive)
15,CC(C)(C)C(=O)Nc1cccc(-c2ccc[nH]2)n1,0.15% (inactive)
16,CCOC(=O)c1cc2c(=O)n3ccccc3nc2n(CC(C)C)c1=NC(=O)c1c(-c2c(F)cccc2Cl)noc1C,0.37% (inactive)
17,COC(=O)c1ccc(C(=O)OC)c(NC(=S)N2CCCCC2)c1,-1.87% (inactive)
18,Cc1sc2nc(SCC(=O)c3ccc(O)c(O)c3)n(Cc3ccco3)c(=O)c2c1C,-0.81% (inactive)
19,CCCc1cc(=O)oc2c(C)c(OC(C)C(=O)NCC(O)c3ccccc3)ccc12 (stereo unspecified),-0.01% (inactive)

row,SMILES,activation
1,CCOc1cc(C2C(C(=O)OC)=CN(C3CCCC3)C=C2C(=O)OC)cc(Br)c1O,-0.82% (inactive)
2,CC(C)N1CCCCC(NC(=O)C(C)(C)C)C1=O (stereo unspecified),-0.28% (inactive)
3,CC(=O)N1CCCN(C2=Nc3ccccc3Sc3ccccc32)CC1,0.25% (inactive)
4,N[C@@H](Cc1ccccc1)C(=O)N1CCC[C@@H]1C(=O)N1CCC2CCN(S(=O)(=O)c3ccccc3)CC21 (stereo partly specified),0.77% (inactive)
5,COc1cccc(Cn2cc(COC(=O)Nc3ccc(F)cc3)nn2)c1,-0.1% (inactive)
6,CN(c1ccc2nc3ccccc3c(=O)n2n1)C1CCCCC1,0.7% (inactive)
7,O=C(CSc1ncccn1)NC(=O)NCc1ccccc1,-0.82% (inactive)
8,COC(=O)C1=C(C)OC(N)=C(C#N)C1c1cc(OC)ccc1OC (stereo unspecified),30.7% (active)
9,CCCc1cc(=O)oc2c(C)c(OCC(=O)N3CCC(C(=O)O)CC3)ccc12,0.06% (inactive)
10,O=C(NCCO)c1cccc(-c2cccc3nccn23)c1,1.32% (inactive)
11,O=C(CSc1nnc(COc2ccccc2)n1-c1ccc(Cl)cc1)Nc1ccc2c(c1)OCO2,0.41% (inactive)
12,Cc1cccc(N(C)C(=O)c2cc3c(=O)[nH]c4ccc(C)cc4c3s2)c1,-0.34% (inactive)
13,O=C(Nc1nc2ccc(Cl)cc2s1)c1cc(-c2ccc(Cl)cc2)nc2ccccc12,0.7% (inactive)
14,Cc1cc(C)c(C#N)c(SCC(=O)NN2CC(=O)N(c3ccccc3F)CC2=O)n1,68.7% (active)
15,CCOc1ccc(N(CC(=O)Nc2c(C)n(C)n(-c3ccccc3)c2=O)S(=O)(=O)c2ccc(Cl)s2)cc1,-0.38% (inactive)
16,CCOC(=O)[C@]12CCCC3=C1N(CCC3)C(=O)[C@@H](CC(=O)N1CCSCC1)C2,-0.2% (inactive)
17,Cc1c(C)c2c(OCC(=O)N[C@@H](C(=O)O)c3ccccc3)cc3c(c2oc1=O)CCC(C)(C)O3,39.6% (active)
18,COc1ccc(-c2onc(C)c2-c2ccc3c(c2)OCCO3)c(O)c1,-0.06% (inactive)
19,Cc1cc(=O)oc2c3c(cc(OCC(=O)NCCC(=O)N[C@@H](C)C(=O)O)c12)OC(C)(C)CC3,47.4% (active)

row,SMILES,activation
1,CCCCCCNC(=O)O[C@H]1CN(C(=O)OC(C)C)N(C(=O)OC(C)C)[C@@H]2CN(S(=O)(=O)c3ccc(C)cc3)C[C@]12O,-0.38% (inactive)
2,COc1ccc(C(=O)OCCN(C)C2CN(Cc3cn(Cc4cccc(C)c4)nn3)S(=O)(=O)C2)cc1OC (stereo unspecified),0% (inactive)
3,CCOC(=O)[C@]12CCCC3=C1N(CCC3)C(=O)[C@@H](CC(=O)NCc1cccs1)C2,-0.54% (inactive)
4,COC(=O)C1CN(CCc2ccccc2)CCS(=O)(=O)N1Cc1ccc(F)cc1 (stereo unspecified),-0.24% (inactive)
5,Cc1cccn2c(=O)c3cc(C(=O)NCCN4CCOCC4)c(=N)n(Cc4cccnc4)c3nc12,32.9% (active)
6,COC(=O)[C@]12C[C@H](CC(=O)NCCc3ccccc3OC)C(=O)N(Cc3ccco3)C1=C[C@H](C(C)C)O[C@@H]2C1CC1,0.66% (inactive)
7,CN(C)c1ccc(NC(=O)NC2CCCCN(Cc3ccc(Cl)cc3)C2=O)cc1 (stereo unspecified),0.67% (inactive)
8,COc1ccc(N2CCN(CCNS(=O)(=O)c3ccc(Cl)s3)CC2)cc1,-0.36% (inactive)
9,O=C(c1c[nH]c2ccccc12)N1CCC(Oc2cccnc2)CC1,0.8% (inactive)
10,COc1ccc(-c2cn3cccnc3n2)cc1,73.9% (active)
11,Cc1nc2ccccn2c(=O)c1NC(=O)c1cccs1,0.03% (inactive)
12,CCOC(=O)C(=O)N(Cc1ccccc1)c1ccccc1C(=O)Nc1cc(OC)ccc1OC,0.42% (inactive)
13,COc1ccc2c(c1)CCc1c(C(=O)N3CCCC3)noc1-2,0.01% (inactive)
14,CCCCCC(=O)Nc1ccc(-c2cn3cccnc3n2)cc1,52.5% (active)
15,CC1(C)CN(c2ccc(-c3ccnc4ncnn34)cc2)C1=O,29.6% (active)
16,Cc1ccc(-n2c(SCC(=O)Nc3cccc4ccccc34)nnc2-c2ccco2)cc1,-0.44% (inactive)
17,COP(=O)(O)CNC(=O)OCc1ccccc1,-0.07% (inactive)
18,Cc1coc2c1c(C)cc1oc(=O)c(CC(=O)NCC(=O)N[C@H](C(=O)O)C(C)C)c(C)c12,21.3% (active)
